Compounds with a hit are over-represented: about 5.9% of the library has one in this group of screens.
HepG2 tox: counter-screen for TGF-b inhibitors: cytotoxicity in HepG2 cells. HepG2 CAGA-GFP viability, ATP luminescence, 18 h. Potency, µM (doses to about 46.1 µM), without a hit: top-dose activity change, negative = cytotoxicity, most hits filed as cytotoxic. hit rate 0.76% among 410,000
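HepG2 CAGA-GFP cells (1000/well, DMEM with 1% FBS) received compound, then TGF-beta at 500 pg/mL final, and were incubated 18 hours at 37 degrees C. Viability was read by CellTiter-Glo luminescence. Media-only wells were set as complete cell-killing and DMSO as no toxicity.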
KB-V1 cytotox: kills drug-selected multidrug resistant KB-V1 cells; KB-V1 MDR cells viability, CellTiter-Glo, 72 h; Potency, µM (series often up to 46.1 µM), hits mostly cytotoxic; hit rate 3.4% among 400,000; AID 1347076; also: % is scaled to controls: 0 for no effect and ±100 for the full control effect; nearly all actives have a fitted effect of over 60% in size
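Readout: CellTiter-Glo luminescence, 10 min after addition. Cells: KB-V1 MDR subline, 72 h at 37 degrees C with compound. Analysis: corrected, normalized data fitted to concentration-effect curves.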
TGFb SMAD3 inh: inhibitors of TGF-b signaling. HepG2 CAGA-GFP TGF-b/SMAD3 reporter, GFP fluorescence, 18 h; TGF-beta stimulated, 500 pg/mL final. Potency, µM (top dose mostly 46.1 µM), for the others: at the highest dose activity, negative = inhibition, hits mostly inhibitors. hit rate 1.2% among 410,000. AID 588855; also: % is scaled to controls: 0 for no effect and ±100 for the full control effect; nearly all actives have a fitted effect of over 65% in size
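HEPG2 CAGA-GFP, 1000 cells/well; 2 h settle, 37 C; cpd via pin tool; TGF-b 500 pg/mL final; 18 h, 37 C; GFP imaging ex488/em500-530; %Activity normalised to -TGF-b and +DMSO controls; CRC fit, curve class.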
ATXN2 expr inh: ATXN2 expression inhibition | hit rate 0.72% among 360,000 | AID 1745845 | Potency, µM (doses to about 57 µM), for the others: top-dose activity change, negative = inhibition, usual class: inhibitors | HEK-293 ATXN2-luciferase reporter, luminescence, 24 h; also: % is scaled to controls: 0 for no effect and ±100 for the full control effect; nearly all actives have a fitted effect of over 55% in size
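ATXN2-luciferase reporter cells (luciferase flanked by upstream and downstream ATXN2 gene portions) were treated 24 h at 37 °C with compounds at up to 57 uM. SteadyGlo luminescence gave expression; GF-AFC fluorescence gave viability.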
KB-3-1 tox: kills parental KB-3-1 adenocarcinoma cells; KB-3-1 viability, CellTiter-Glo ATP luminescence, 72 h; Potency, µM (highest dose often 46.1 µM), usual class: cytotoxic; hit rate 1.4% among 400,000; AID 1347075; also: % is scaled to controls: 0 for no effect and ±100 for the full control effect; nearly all actives have a fitted effect of over 60% in size
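Parental KB-3-1 viability, qHTS format: 72 h compound exposure, 37 °C; CellTiter-Glo; media-only wells and DMSO plates as controls; concentration-effect fits on corrected data.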
ATXN viability: viability counter-screen for ATXN expression inhibitors; S2 cells (HEK-293 line with an ATXN2-luciferase reporter) viability, CellTiter-Fluor protease fluorescence, 24 h; hit rate 0.49% among 400,000; Potency, µM (highest dose often 56.7 µM), usual class: cytotoxic; also: nearly all actives have a fitted effect of over 40% in size
Numbers without * were called inactive; i = inactive; ? = inconclusive; nt = no result given. Calls follow the shape of the dose curve; as a rule, active = well fitted curve in the direction sought with a large enough effect; inconclusive = small, poorly fitted or top-dose-only effect, or another doubt; inactive = no such curve, though single readings can be large; an effect the other way counts as inactive or inconclusive. Potency is read from the fitted curve at half-maximal effect.

SMILES	HepG2 tox	KB-V1 cytotox	TGFb SMAD3 inh	ATXN2 expr inh	KB-3-1 tox	ATXN viability
Cc1cccc(C)c1OCCNC(=O)C(=O)NCc1ccco1	1%	?	-17%	-12%	1.5µM*	i
COc1ccccc1Cc1c(-c2cccc(Br)c2)nc2c(C)cc(Br)cn12	-47%	?	?	6%	i	i
COC(=O)c1ccc(C(=O)NC2CCCc3c2cnn3-c2ccccc2F)nc1 (stereo not given)	1%	4.1µM*	-16%	-19%	?	i
CC(=O)c1ccc(N2CCN(C(=O)c3ccccc3SCC(=O)NCc3ccco3)CC2)c(F)c1	-16%	21µM*	-5%	7%	i	i
O=C(N/N=C/c1cccnc1)c1cc(-c2cccs2)nc2ccccc12	-45%	?	-10%	0%	16µM*	i
CN(C)S(=O)(=O)N(CC(=O)NCCSCc1cccc(Cl)c1)c1ccccc1	-35%	?	?	-7%	i	?
CCc1ccc(OCC2c3cc(OC)c(OC)cc3CCN2C(=O)Cc2ccc(OC)c(OC)c2)cc1 (stereo not given)	-23%	i	11µM*	?	i	i
CC(C)Sc1nc2sc(-c3ccccc3)cc2c(=O)n1N	6%	i	-14%	0%	i	i
OC(c1cccnc1)c1ccc2c(c1)CN(Cc1ccc(-c3ccccc3Cl)o1)CCO2 (stereo not given)	nt	nt	nt	nt	nt	i
COC(=O)N/N=C/c1ccc(OS(=O)(=O)c2ccc(C)cc2)c(OC)c1	-17%	i	-1%	7%	i	i
O=C(CSc1nc2ccccc2s1)Nc1cc(S(=O)(=O)N2CCOCC2)ccc1Cl	-8%	18µM*	0%	-1%	i	i
COc1ccccc1N1CCN(c2nc3c(C)cccn3c(=O)c2C=O)CC1	-2%	23µM*	-13%	-13%	i	i
O=C(NC1CCCC1)C(c1ccncc1)N(CC1CCCO1)C(=O)Cn1nnc(-c2cccs2)n1 (stereo not given)	-4%	23µM*	8%	-1%	?	i
COc1ccc(C(CNC(=O)c2cccc(NC(=O)c3cccs3)c2)N2CCCC2)cc1 (stereo not given)	-21%	21µM*	1%	-5%	i	?
Cc1nn(Cc2ccccc2)c(C)c1NC(=O)c1cc(-c2cccs2)on1	18%	4.1µM*	?	-15%	i	i
COc1ccc(OCC(=O)NCCS(=O)(=O)N2CCN(c3cccc(Cl)c3)CC2)cc1	-25%	nt	0%	nt	nt	nt
COc1cccc(CNC(=O)Cn2cc3c(n2)-c2c(oc(C(=O)N4CCCC4)c2C)CC3)c1OC	-33%	nt	?	nt	nt	nt
CCOc1ccc(-c2nnn(CC(=O)NCc3ccco3)n2)cc1	-19%	?	12%	17%	?	i
CC(=O)Nc1ccc(NC(=O)CN(c2ccc([N+](=O)[O-])cc2)S(=O)(=O)c2ccccc2)cc1	0%	i	?	nt	i	i
c1ccc2c(c1)nc(N1CCOCC1)c1c3ccccc3[nH]c21	-25%	21µM*	-8%	-14%	i	i
Cc1ccc(Cc2cnc(NC(=O)/C(C#N)=C/c3ccc(-c4ccc([N+](=O)[O-])cc4)o3)s2)cc1	-8%	?	-5%	16µM*	?	nt
COc1ccc(CN2C(=O)c3ccccc3C2OC)cc1 (stereo not given)	-4%	i	-1%	nt	i	i
CC(=O)Nc1ccc(S(=O)(=O)NNC(=O)NC23CC4CC(CC(C4)C2)C3)cc1	-16%	i	5%	10%	i	i
COc1ccc(C)cc1NC(=O)Cn1c(=O)nc(-c2ccccc2F)c2cc(Cl)ccc21	13%	nt	10%	nt	nt	nt
CSc1ccc(Cn2c(C)c(C(=O)NCc3ccc4c(c3)OCCO4)sc2=O)cc1	0%	18µM*	-4%	-36%	i	i
SMILES	HepG2 tox	KB-V1 cytotox	TGFb SMAD3 inh	ATXN2 expr inh	KB-3-1 tox	ATXN viability
O=C(CSc1nc2c([nH]c3ccccc32)c(=O)n1-c1ccccc1)N1CCCc2ccccc21	-19%	nt	-7%	nt	nt	nt
CCc1ccc(C2N3CC4(C)CN2CC(c2ccccc2)(C3)C4=O)cc1 (stereo not given)	-10%	?	-23%	4%	i	i
O=C1C=CC(=O)C(CNc2ccc(C(=O)OCc3ccccc3)cc2)=C1	-47%	21µM*	0%	0%	21µM*	nt
COc1cc(-c2nc3ccc4ccccc4c3c3c2CCC3)cc(OC)c1OC	-7%	i	6%	-18%	i	i
C=CCn1c(SCC(=O)Nc2sccc2C(N)=O)nc2ccccc2c1=O	-2%	18µM*	7%	-12%	?	i
Cc1ccc(C)c(S(=O)(=O)c2cn(C)c3cc(N4CCCCC4C)c(F)cc3c2=O)c1 (stereo not given)	5%	i	1%	nt	i	nt
CC(=O)/C(C#N)=C1\NC(=O)C(Cc2ccc(C)c(C)c2)S1 (stereo not given)	-36%	5.8µM*	11%	24%	15µM*	i
CCN(CC)S(=O)(=O)c1ccc(N2CCOCC2)c(NC(=O)c2cnccn2)c1	-44%	?	-1%	-10%	i	i
CN1CCN(c2ccc([N+](=O)[O-])cc2C(=O)c2ccc(Br)cc2)CC1	0%	4.1µM*	2%	-29%	2.9µM*	?
COC(=O)CCC(=O)NC(=S)Nc1sc(C)c(C)c1C(N)=O	-36%	1.6µM*	11µM*	-4%	0.65µM*	?
O=C1C=C(Nc2ccc(O)cc2)C(=O)c2ccccc21	11µM*	?	10µM*	-25%	?	?
COc1cc(C(=O)Nc2cc(C)c(O)c(-c3nc4cc(Cl)ccc4o3)c2)cc(OC)c1OC	-6%	i	29%	-21%	7.3µM*	i
O=C(Nc1ccccc1N1CCCC1)c1cccc(-c2cc3ccccc3oc2=O)c1	2%	3.7µM*	0%	13%	i	i
O=S(=O)(Nc1nc2ccccc2nc1Cl)c1ccc(Cl)cc1	-43%	?	13µM*	-16%	?	nt
Cc1nc([N+](=O)[O-])c(C(=O)OCc2ccccc2Br)n1C	-9%	21µM*	0%	-7%	?	i
Cc1cc(NC(=O)c2cccnc2)cc(-c2nc3cc(Cl)ccc3o2)c1O	-12%	i	11%	-1%	i	i

Screening data deposited in PubChem by National Center for Advancing Translational Sciences (NCATS).
